Source: PubChem
Compounds with a hit are over-represented: about 6.7% of the library has one in this group of screens.
C diff growth: blocks growth of Clostridium difficile. Clostridium difficile clinical isolate growth, OD600, 24 h; hits give low values. hit rate 0.25% among 86,000. growth activity, negative = inhibition, % at 16 µg/mL (by protocol);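 active means mean growth activity at or below -80% and every replicate also at or below -80%; inconclusive means mean at or below -80% but some replicate above -80%; inactive means mean growth activity above -80%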;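 further: 0% = DMSO wells and -100% = levofloxacin 16 µg/mL wells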
Pf Dd2 inh: blocks growth of Plasmodium falciparum Dd2 parasites; P. falciparum Dd2 growth, SYBR Green, 72 h; hits give low values; hit rate 2.3% among 94,000; activity change, % at 10 µM; AID 1159554; in the data active means activity change below about -80%; inconclusive means no clear call, values can overlap the other calls
T cruzi growth: blocks T. cruzi growth in NIH3T3 culture | hit rate 5.9% among 77,000 | inhibition, % at 8.34 µM | T. cruzi beta-gal in NIH3T3, GalScreen luminescence, 90 h;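 active means mean inhibition above about 93%, with at least 55% of replicates each passing it, limit read from the data, passing the limit was not always enough; inconclusive means only one of those two conditions holds; inactive means neither condition holds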
* = called active by the depositor; u = inconclusive; x = not tested or not shown.

SMILES	C diff growth	Pf Dd2 inh	T cruzi growth
COc1ccc(S(=O)(=O)Nc2ccc3c(c2)C(=O)N([C@@H](C)CO)C[C@H](C)[C@H](CN(C)Cc2ccc(Cl)c(Cl)c2)OCCCC[C@@H](C)O3)cc1	x	-61	41
COCC(=O)N1C[C@H](C)[C@@H](OC)CN(C)C(=O)c2cc(NC(=O)c3cc(C)on3)ccc2OC[C@H]1C	x	-8	26
COCC(=O)Nc1ccc2c(c1)C(=O)N(C)[C@@H]1CC[C@H](CC(=O)NCc3ccccc3F)O[C@H]1CO2	-3	-2	-10
COc1cccc(C#Cc2ccc([C@@H]3[C@@H](C#N)N(C(=O)C4CCCCC4)[C@H]3CO)cc2)c1	1	-91*	85
C[C@@H]1CN([C@H](C)CO)S(=O)(=O)c2ccc(C#CC3CC3)cc2O[C@@H]1CN(C)CC1CC1	x	-37	105
C[C@H]1CN([C@@H](C)CO)C(=O)Cc2cc(NS(=O)(=O)c3cccs3)ccc2O[C@@H]1CN(C)Cc1ccc2c(c1)OCO2	-11	27	73
COc1ccc(C#Cc2ccc([C@@H]3[C@H](CO)N4CCCCN(Cc5ccccc5F)C[C@@H]34)cc2)cc1	-97*	-82*	16
C[C@@H]1CCCCO[C@H](CN(C)S(=O)(=O)c2cccs2)[C@H](C)CN([C@H](C)CO)C(=O)c2cc(NS(=O)(=O)c3ccccc3)ccc2O1	-12	-83*	89
COc1ccc(S(=O)(=O)N(C)C[C@H]2Oc3c(NC(=O)c4ccc(-c5nccs5)cc4)cccc3C(=O)N([C@@H](C)CO)C[C@@H]2C)cc1	-6	4	-19
CC(=O)N(C)C[C@@H]1Oc2ncc(C3=CCCC3)cc2C(=O)N([C@@H](C)CO)C[C@H]1C	-1	17	-36
C[C@H]1CCCCO[C@@H](CN(C)S(=O)(=O)c2ccc(Cl)cc2)[C@@H](C)CN([C@@H](C)CO)C(=O)c2cc(N(C)C)ccc2O1	0	x	54
CCCNC(=O)N1CC2(CCN(C(=O)CN(C)C)CC2)c2c(n(C)c3cc(OC)ccc23)[C@H]1CO	-4	-88*	x
Cc1noc(C)c1NC(=O)N(C)C[C@@H]1Oc2ccc(NS(=O)(=O)c3cn(C)cn3)cc2CC(=O)N([C@H](C)CO)C[C@H]1C	4	-83*	-8
Cc1ccccc1-c1ccc(C2[C@@H]3CN(C(=O)Cc4ccncc4)C[C@H]2N3)cc1 (stereo partly drawn)	-14	-47	x
O=C(Cc1ccncc1)NCC[C@H]1CC[C@H](NC(=O)C2CCC2)[C@H](CO)O1	x	-1	-13
C[C@@H]1CN([C@H](C)CO)C(=O)c2cccc(NC(=O)c3nc4ccccc4s3)c2O[C@@H]1CN(C)Cc1ccc(C(=O)Nc2ccccc2N)cc1	x	-88*	90
CCCN1C[C@H](C)[C@@H](OC)CN(C)C(=O)c2ccc(NC(=O)c3cccc(F)c3)cc2OC[C@H]1C	x	-35	65
COc1ccc(CN(C)C[C@@H]2OCCCC[C@@H](C)Oc3ccc(NC(=O)Nc4ccc(F)cc4)cc3C(=O)N([C@H](C)CO)C[C@@H]2C)cc1	4	-10	47
Cc1ccc(S(=O)(=O)Nc2ccc3c(c2)C(=O)N([C@@H](C)CO)C[C@@H](C)[C@@H](CN(C)C(=O)Nc2cccc4ccccc24)OCCCC[C@H](C)O3)cc1	3	-84*	92
CCC(=O)Nc1ccc2c(c1)OC[C@@H](C)N(Cc1cccnc1)C[C@H](C)[C@@H](OC)CN(C)C2=O	x	15	24
C[C@H](CO)N1C[C@H](C)[C@@H](CN(C)C(=O)Nc2cccc3ccccc23)Oc2ccc(NC(=O)Cc3cn(C)c4ccccc34)cc2C1=O	x	-87*	-12
COc1ccc(S(=O)(=O)Nc2cccc3c2O[C@H](CN(C)Cc2ccc(C(=O)Nc4ccccc4N)cc2)[C@H](C)CN([C@H](C)CO)C3=O)cc1	11	-87*	90
Cc1ccc(S(=O)(=O)N2C[C@@H](O)COC[C@H]3O[C@H](CC(=O)N[C@H]4CCN(Cc5ccccc5)C4)CC[C@@H]32)cc1	x	-23	88
C[C@H]1CN([C@@H](C)CO)C(=O)c2cc(NC(=O)NC3CCCCC3)ccc2O[C@@H]1CN(C)Cc1ccc2c(c1)OCO2	-2	-12	-23
C[C@@H]1CN([C@H](C)CO)C(=O)c2ccccc2-c2ccccc2CO[C@@H]1CN(C)Cc1ccncc1	2	17	73
SMILES	C diff growth	Pf Dd2 inh	T cruzi growth
Cc1ccc(S(=O)(=O)Nc2ccc3c(c2)C(=O)N([C@H](C)CO)C[C@@H](C)[C@H](CN(C)S(=O)(=O)c2cccs2)OCCCC[C@H](C)O3)cc1	-9	x	x
COc1cc(CN2CC3(CCN(C(=O)c4cccnc4)CC3)c3c([nH]c4cc(OC)ccc34)[C@@H]2CO)cc(OC)c1	-1	-89*	x
Cc1noc(C)c1NC(=O)Nc1ccc2c(c1)C(=O)N(C)[C@@H]1CC[C@H](CC(=O)N[C@@H]3CCN(Cc4ccccc4)C3)O[C@@H]1CO2	-9	-21	27
O=C(C1CCCC1)N1CC(=O)N2[C@H](CO)[C@H](c3ccc(C#CCc4ccccc4)cc3)[C@H]2C1	-13	-15	x
COc1ccc(CN(C)C[C@H]2OCCCC[C@@H](C)Oc3ccc(NS(=O)(=O)c4ccc(OC)cc4)cc3C(=O)N([C@H](C)CO)C[C@H]2C)cc1	-6	-87*	x
CCCNC(=O)N1C[C@H](C)[C@@H](OC)CN(C)C(=O)c2cc(NC(=O)C3CCC3)ccc2OC[C@H]1C	x	x	-8
COc1ccc2c3c(n(C)c2c1)[C@H](CO)NCC31CCN(Cc2ccccc2Cl)CC1	-1	-85*	x
C[C@@H]1CCCCO[C@@H](CN(C)S(=O)(=O)c2ccc(F)cc2)[C@H](C)CN([C@H](C)CO)C(=O)c2cc(NC(=O)Nc3cccc4ccccc34)ccc2O1	-5	-82*	90
C[C@@H]1CCCCO[C@@H](CN(C)CC2CCCCC2)[C@@H](C)CN([C@H](C)CO)C(=O)c2cc(N(C)C)ccc2O1	2	22	77
C[C@H](CO)N1C[C@H](C)[C@H](CN(C)Cc2ccc(-c3ccccc3)cc2)OCc2ccccc2-c2ccccc2C1=O	8	-87*	x
C[C@@H]1CN([C@H](C)CO)C(=O)c2cccc(NC(=O)CCCCCC(=O)Nc3ccccc3N)c2O[C@@H]1CN(C)Cc1ccc(-c2ccccc2)cc1	6	-89*	x
Cc1noc(C)c1NC(=O)Nc1ccc2c(c1)C(=O)N([C@@H](C)CO)C[C@H](C)[C@H](CN(C)C(=O)Nc1ccc3c(c1)OCO3)O2	-3	-7	5
C[C@@H]1CN([C@@H](C)CO)C(=O)c2cccc(NS(=O)(=O)c3ccc(F)cc3)c2O[C@@H]1CN(C)C(=O)Nc1ccccc1	0	-22	14
CC(=O)N1[C@H](CO)[C@H](c2ccccc2)C12CN(C(=O)c1ccccc1)C2	0	3	x
C[C@@H]1CN([C@@H](C)CO)C(=O)c2cc(NS(C)(=O)=O)ccc2O[C@@H](C)CCCCO[C@@H]1CN(C)C(=O)Nc1ccc(C(F)(F)F)cc1	2	-43	x
COc1cccc(-c2ccc([C@@H]3[C@@H](CO)N4CCCCN(C(=O)c5ccc6c(c5)OCO6)C[C@H]34)cc2)c1	-7	5	92
COCC(=O)N(C)C[C@H]1Oc2ncc(C#CC3(O)CCCC3)cc2C(=O)N([C@@H](C)CO)C[C@H]1C	2	14	30
